Unmarked numbers belong to inactive results. Results filed as inconclusive are left out. Calls of active or inactive are those of the source. Unless noted, no stated cut-off is given here; in the data, active means fluorescence slope change above about 50%; inconclusive means mostly about 31% to 49%; inactive means weaker than that.
How the values were obtained:
[1] = compounds altering circadian rhythm period length – cell-based, LOPAC library, luminescence reporter (AID 2774; call rule not given here;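 further: values are relative to mean of DMSO wells on each plate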); conditions: circadian reporter cells, at 7 µM, actives lie on both sides
[2] = system: Hepatitis C virus NS3 helicase; experiment: blockers of NS3h binding to ssDNA – biochemical, fluorescence polarization, LOPAC1280 library, primary screen (AID 687035; in the data active means inhibition above about 37%); conditions: Purified HCV NS3 helicase, Cy5-dT15 ssDNA binding fluorescence polarization; hits give high values; concentration not given here
[3] = compounds altering Cy5-DNA-NS3h complex signal – biochemical, LOPAC1280, artefact control for HCV NS3 helicase inhibitor project (AID 687037; call rule not given here); conditions: Cy5-DNA-NS3h complex fluorescence interference counterscreen
[4] = molecular target: ATP-dependent translocase ABCB1 (Homo sapiens) (UniProt P08183); experiment: P-glycoprotein substrate transport blockade – cell-based (AID 377); conditions: MDR1-expressing cells, fluorescent substrate accumulation slope; hits give high values; concentration not given here
ATP-dependent translocase ABCB1 (Homo sapiens), sequence (P08183 whole entry, looked up): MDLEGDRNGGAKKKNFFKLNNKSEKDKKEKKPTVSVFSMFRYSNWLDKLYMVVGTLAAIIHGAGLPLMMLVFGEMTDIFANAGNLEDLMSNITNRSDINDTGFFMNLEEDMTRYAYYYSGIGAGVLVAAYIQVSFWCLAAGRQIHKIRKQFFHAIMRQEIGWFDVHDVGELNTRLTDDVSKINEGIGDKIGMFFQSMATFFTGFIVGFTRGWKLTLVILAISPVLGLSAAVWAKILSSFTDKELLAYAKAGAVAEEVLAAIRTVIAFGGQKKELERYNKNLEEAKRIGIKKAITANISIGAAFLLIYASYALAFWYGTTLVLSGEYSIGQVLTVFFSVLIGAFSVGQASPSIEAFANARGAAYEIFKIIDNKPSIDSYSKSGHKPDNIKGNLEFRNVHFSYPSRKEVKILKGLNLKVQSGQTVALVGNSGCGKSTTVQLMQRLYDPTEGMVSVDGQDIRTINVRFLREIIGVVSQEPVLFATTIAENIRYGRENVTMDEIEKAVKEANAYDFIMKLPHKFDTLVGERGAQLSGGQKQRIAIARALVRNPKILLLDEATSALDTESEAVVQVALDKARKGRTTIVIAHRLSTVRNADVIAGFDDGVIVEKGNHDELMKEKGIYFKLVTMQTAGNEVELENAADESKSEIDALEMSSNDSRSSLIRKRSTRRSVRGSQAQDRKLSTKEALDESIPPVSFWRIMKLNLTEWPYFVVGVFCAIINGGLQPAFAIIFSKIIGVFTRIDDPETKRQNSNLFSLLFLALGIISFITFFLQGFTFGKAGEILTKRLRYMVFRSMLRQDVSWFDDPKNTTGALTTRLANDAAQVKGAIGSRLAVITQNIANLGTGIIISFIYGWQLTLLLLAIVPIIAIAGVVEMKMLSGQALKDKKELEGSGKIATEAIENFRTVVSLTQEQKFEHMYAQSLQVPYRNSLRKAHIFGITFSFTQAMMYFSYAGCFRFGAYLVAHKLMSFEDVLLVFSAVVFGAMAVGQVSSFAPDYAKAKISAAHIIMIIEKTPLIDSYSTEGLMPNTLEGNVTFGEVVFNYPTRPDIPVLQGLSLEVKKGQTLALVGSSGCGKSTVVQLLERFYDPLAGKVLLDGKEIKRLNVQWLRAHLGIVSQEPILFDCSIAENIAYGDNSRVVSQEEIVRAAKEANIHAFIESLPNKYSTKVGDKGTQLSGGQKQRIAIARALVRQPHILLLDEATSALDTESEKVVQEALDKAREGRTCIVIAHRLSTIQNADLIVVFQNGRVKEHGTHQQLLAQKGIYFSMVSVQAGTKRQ

CC(C)NC[C@@H](O)c1ccc(O)c(O)c1
period change [1]: -0.08 h | inhibition [2]: -5% | fluorescence ratio (interference) [3]: 0.9

CN1[C@@H](C[C@H](O)c2ccccc2)CCC[C@H]1CC(=O)c1ccccc1
fluorescence slope change [4]: 26.3%

Nc1nc(=S)c2ncn([C@@H]3O[C@H](CO)[C@@H](O)[C@H]3O)c2[nH]1
fluorescence slope change [4]: 59.6% (active)

CNc1ncnc2c1ncn2[C@@H]1O[C@H](CO)[C@@H](O)[C@H]1O
fluorescence slope change [4]: 64.6% (active)

c1ccc(CNc2ncnc3nc[nH]c23)cc1
fluorescence slope change [4]: 11.7%

CCCCC[C@H](O)/C=C/[C@@H]1[C@@H](C/C=C\CCCC(=O)O)[C@@H](O)C[C@H]1O (tested in a mixture with another compound)
fluorescence slope change [4]: 101% (active)

O=C1OC(C(O)CO)C(O)=C1O (stereo unspecified)
fluorescence slope change [4]: 10.1%

CNCCC=C1c2ccccc2C=Cc2ccccc21
fluorescence slope change [4]: 58% (active)

O=C1OC(CN2CCOCC2)CN1N=Cc1ccc([N+](=O)[O-])o1 (stereo unspecified)
fluorescence slope change [4]: 11.7%

— PubChem BioAssay
